# Measured values as given in PubChem BioAssay (NCATS).
# Results filed as inconclusive are left out. Entries that show only a call come without a potency. Calls of active or inactive are those of the source. The call rests on the fitted dose curve; in most records, active means well fitted curve in the direction sought with a large enough effect; inconclusive means small, poorly fitted or top-dose-only effect, or another doubt; inactive means no such curve, though single readings can be large; an effect the other way counts as inactive or inconclusive.
# Assays:
# [1] = NS1 protein of Zika virus - qHTS assay to identify small molecule inhibitors in human HEK 293 cells (AID 1347053); further: series mostly up to about 46 µM; nearly all actives have a fitted effect of over 55% in size
# Summary of the method: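 HEK 293 cells pretreated with compound for 1 h, then infected with ZIKV MR766 (MOI 0.5) for 24 h at 37 C. NS1 detected by TR-FRET with two anti-NS1 antibodies; normalized to uninfected (0%) and infected (100%) wells.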
# [2] = qHTS of pediatric cancer cell lines to identify multiple opportunities for drug repurposing: Primary screen for TC32 cells (AID 1347089); further: nearly all actives have a fitted effect of over 60% in size
# Summary of the method: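 Luminescent CellTiter-Glo read-out of metabolically active TC32 cells after 48 h compound exposure. Primary: MIPE 11-point, 0.78 nM–46 µM; NPC 8-point, 0.59 nM–46 µM. Confirmatory: 11-point dilutions.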
# [3] = qHTS of pediatric cancer cell lines to identify multiple opportunities for drug repurposing: Primary screen for SJ-GBM2 cells (AID 1347091); further: potency means the concentration at half of the fitted maximal effect
# Summary of the method: (§1)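 Eight- or eleven-point concentration series, 48 h treatment at 37 degrees C in growth media; readout CellTiter-Glo luminescence. Potency and efficacy were taken from the concentration-response curves.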
# [4] = qHTS of pediatric cancer cell lines to identify multiple opportunities for drug repurposing: Primary screen for SK-N-MC cells (AID 1347093); further: potency means the concentration at half of the fitted maximal effect
# Summary of the method: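 Metabolically active cells were quantified by ATP-dependent luminescence (CellTiter-Glo, 15 min at room temperature) following 48 h treatment. Cells had been plated at 500-1,000 per well and settled for 5 h beforehand.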
# [5] = qHTS of pediatric cancer cell lines to identify multiple opportunities for drug repurposing: Primary screen for NB-EBc1 cells (AID 1347095); further: potency means the concentration at half of the fitted maximal effect
# Summary of the method: (§2)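 Cells plated at 500-1,000/well in growth medium, compounds added after 5 h. MIPE tested at 11 points (from 0.78 nM), NPC at 8 points (from 0.59 nM). CellTiter-Glo luminescence after 48 h; concentration-response curves from primary screen.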
# [6] = qHTS of pediatric cancer cell lines to identify multiple opportunities for drug repurposing: Primary screen for U-2 OS cells (AID 1347096); further: nearly all actives have a fitted effect of over 50% in size
# Summary of the method: (§3)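 Cells (500-1,000/well) in growth media were settled 5 h at 37 degrees C, then given compounds for 48 h. Viability was read as CellTiter-Glo luminescence. Primary runs used MIPE at 11 points (0.78 nM-46 µM) and NPC at 8 points (0.59 nM-46 µM); follow-ups used 11 points.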
# [7] = qHTS of pediatric cancer cell lines to identify multiple opportunities for drug repurposing: Primary screen for Rh18 cells (AID 1347102); further: nearly all actives have a fitted effect of over 65% in size
# Summary of the method: as §3
# [8] = qHTS of pediatric cancer cell lines to identify multiple opportunities for drug repurposing: Primary screen for DAOY cells (AID 1347090); further: series mostly up to about 46 µM; nearly all actives have a fitted effect of over 55% in size
# Summary of the method: as §1
# [9] = qHTS of pediatric cancer cell lines to identify multiple opportunities for drug repurposing: Primary screen for Saos-2 cells (AID 1347097); further: nearly all actives have a fitted effect of over 40% in size
# Summary of the method: as §2
# [10] = qHTS of pediatric cancer cell lines to identify multiple opportunities for drug repurposing: Primary screen for SK-N-SH cells (AID 1347098);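 further: DMSO served as neutral control and bortezomib at 2.3 µM as positive control; nearly all actives have a fitted effect of over 65% in size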
# Summary of the method: (§4)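 Cells (500-1,000/well) rested 5 h, then received compounds for 48 h; metabolically active cells were measured by CellTiter-Glo luminescence. Final concentrations spanned up to 46 µM (MIPE, 11-point) or 0.59 nM-46 µM (NPC, 8-point) in primary screens, 11-point in follow-ups.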
# [11] = qHTS of pediatric cancer cell lines to identify multiple opportunities for drug repurposing: Primary screen for NB1643 cells (AID 1347099); further: nearly all actives have a fitted effect of over 50% in size; further: potency means the concentration at half of the fitted maximal effect
# Summary of the method: as §2
# [12] = qHTS of pediatric cancer cell lines to identify multiple opportunities for drug repurposing: Primary screen for BT-37 cells (AID 1347094); further: series mostly up to about 57 µM
# Summary of the method: as §2
# [13] = qHTS of pediatric cancer cell lines to identify multiple opportunities for drug repurposing: Primary screen for LAN-5 cells (AID 1347100)
# Summary of the method: as §3
# [14] = qHTS of pediatric cancer cell lines to identify multiple opportunities for drug repurposing: Primary screen for BT-12 cells (AID 1347101); further: nearly all actives have a fitted effect of over 25% in size
# Summary of the method: as §4
# [15] = qHTS of pediatric cancer cell lines to identify multiple opportunities for drug repurposing: Primary screen for OHS-50 cells (AID 1347103); further: nearly all actives have a fitted effect of over 40% in size
# Summary of the method: as §4
# [16] = qHTS of pediatric cancer cell lines to identify multiple opportunities for drug repurposing: Primary screen for A673 cells (AID 1347092); further: nearly all actives have a fitted effect of over 45% in size
# Summary of the method: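 A673 cells (500-1,000 cells/well in growth media) were pre-incubated 5 h at 37 degrees C, then exposed to compounds for 48 h. Viability was read as CellTiter-Glo luminescence; concentration-response curves came directly from the primary screen.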
Compound,Potency [1],Potency [2],Potency [3],Potency [4],Potency [5],Potency [6],Potency [7],Potency [8],Potency [9],Potency [10],Potency [11],Potency [12],Potency [13],Potency [14],Potency [15],Potency [16]
NC(=O)n1c(O)c(C(=O)c2cccs2)c2cc(Cl)ccc21,inactive,inactive,15 µM (active),26.6 µM (active),16.8 µM (active),inactive,inactive,,,,,,,,,
O=C(CCCN1CC=C(n2c(=O)[nH]c3ccccc32)CC1)c1ccc(F)cc1,inactive,,inactive,,inactive,,inactive,inactive,inactive,inactive,26.6 µM (active),,,,,
NC1CCN(c2nc3c(cc2F)c(=O)c(C(=O)O)cn3-c2ccc(F)cc2F)C1 (stereo not given),inactive,,inactive,inactive,inactive,inactive,inactive,inactive,inactive,inactive,inactive,inactive,inactive,inactive,inactive,
O=C1OC2(c3ccccc31)c1cc(Br)c(O)c(Br)c1Oc1c2cc(Br)c(O)c1Br,inactive,inactive,,,inactive,inactive,inactive,,,,inactive,inactive,inactive,inactive,inactive,inactive
CN(C)CCC[C@@]1(c2ccc(F)cc2)OCc2cc(C#N)ccc21,inactive,inactive,inactive,,inactive,inactive,inactive,,,,inactive,inactive,inactive,inactive,,inactive
CCN(CC)CCNC(=O)c1cc(Br)c(N)cc1OC,inactive,,inactive,inactive,inactive,inactive,inactive,inactive,inactive,inactive,inactive,inactive,inactive,inactive,inactive,inactive
Cc1cc(CC(=O)O)c(C)n1-c1ccc(Cl)cc1,inactive,,inactive,,inactive,inactive,inactive,inactive,inactive,inactive,inactive,inactive,,inactive,inactive,inactive
COc1cc(C)nc(-n2nc(C)cc2OC)n1,inactive,inactive,inactive,inactive,inactive,inactive,inactive,,inactive,inactive,inactive,inactive,inactive,inactive,,
COc1cc([C@H]2Oc3cc([C@H]4Oc5cc(O)cc(O)c5C(=O)[C@@H]4O)ccc3O[C@@H]2CO)ccc1O,inactive,,inactive,33.5 µM (active),inactive,inactive,inactive,inactive,,inactive,inactive,inactive,inactive,inactive,inactive,
CCN(CC)CCNC(=O)COc1ccc(OC)cc1,inactive,,inactive,inactive,inactive,inactive,inactive,inactive,inactive,inactive,inactive,inactive,inactive,inactive,inactive,inactive
